Measurements as given in PubChem BioAssay (Tox21).
Results filed as inconclusive are left out. Activity calls are given as the source filed them. Unless noted, the call rests on the fitted dose curve.

What was measured:
[1] = Nuclear factor erythroid 2-related factor 2/antioxidant responsive element (Nrf2/ARE) small molecule agonists: qHTS cell viability counter screen in human keratinocytes (AID 1919968; active means well fitted curve in the direction sought with a large enough effect in the repeat runs; an effect the other way counts as inactive or inconclusive; further: nearly all actives have a fitted effect of over 55% in size; further: potency means the concentration at half of the fitted maximal effect)
Summary of the method: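 Measured as CellTiter-Fluor fluorescence, this readout tracks cytotoxicity in the same wells as the ARE-luciferase screen. HaCaT reporter cells (1,500/well) received compounds after a 5 h pre-incubation and were exposed for 23 h.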

[2] = Nuclear factor erythroid 2-related factor 2/antioxidant responsive element (Nrf2/ARE) small molecule agonists: luciferase reporter gene qHTS assay in human keratinocytes (AID 1919969); further: nearly all actives have a fitted effect of over 35% in size; further: potency means the concentration at half of the fitted maximal effect
[3] = target: Gonadotropin-releasing hormone receptor (Homo sapiens) (UniProt P30968); experiment: Human gonadotropin-releasing hormone receptor (GnRHR) small molecule agonists, calcium flux assay in GnRHR-HEK293 cells (AID 1920063); further: nearly all actives have a fitted effect of over 35% in size; further: potency means the concentration at half of the fitted maximal effect
Sequence of Gonadotropin-releasing hormone receptor (Homo sapiens) (P30968 whole entry, looked up): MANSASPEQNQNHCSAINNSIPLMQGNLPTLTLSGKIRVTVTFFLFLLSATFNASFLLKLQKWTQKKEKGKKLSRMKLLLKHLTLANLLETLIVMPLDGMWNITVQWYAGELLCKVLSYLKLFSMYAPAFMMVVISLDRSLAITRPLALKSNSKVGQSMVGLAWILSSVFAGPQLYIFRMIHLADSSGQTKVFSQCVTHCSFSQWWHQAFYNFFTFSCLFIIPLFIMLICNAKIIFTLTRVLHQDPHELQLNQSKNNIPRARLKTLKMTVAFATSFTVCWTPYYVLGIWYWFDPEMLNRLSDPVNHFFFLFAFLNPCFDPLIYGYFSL
Summary of the method: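 Fluorescence kinetics (480 nm excitation, 540 nm emission; 3 min, 1 s steps) report calcium mobilisation in human GnRHR-HEK293 cells in agonist mode. Dye incubation: 1 h, 37 C.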

[4] = target: KiSS-1 receptor (Homo sapiens) (UniProt Q969F8); experiment: Human kisspeptin (KISS1R) small molecule agonists, calcium flux assay in KISS1R-HEK293 cells (AID 1920064; active means well fitted curve in the direction sought with a large enough effect in the repeat runs; an effect the other way counts as inactive or inconclusive)
Sequence of KiSS-1 receptor (Homo sapiens) (Q969F8 whole entry, looked up): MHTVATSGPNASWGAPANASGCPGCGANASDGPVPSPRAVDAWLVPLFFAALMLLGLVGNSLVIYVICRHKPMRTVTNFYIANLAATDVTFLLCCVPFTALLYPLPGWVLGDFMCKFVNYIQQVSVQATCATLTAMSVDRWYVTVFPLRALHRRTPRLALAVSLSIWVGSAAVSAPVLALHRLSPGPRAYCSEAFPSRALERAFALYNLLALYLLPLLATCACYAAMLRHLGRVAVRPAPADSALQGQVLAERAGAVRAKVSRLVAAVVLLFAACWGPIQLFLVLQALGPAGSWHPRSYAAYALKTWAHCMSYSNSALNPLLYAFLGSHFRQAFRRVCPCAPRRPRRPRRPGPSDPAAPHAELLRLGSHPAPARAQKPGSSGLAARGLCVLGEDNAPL
Summary of the method: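 Measures KISS1R agonism through calcium-sensitive dye fluorescence in stably transfected HEK293 cells, read for 3 min after pin-tool compound delivery; 15-point titrations in triplicate.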

[5] = G protein-coupled receptor (GPCR) small molecule agonists, calcium flux assay: HEK293 wild type cell line counter screen (AID 1920065)
Summary of the method: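 Readout: fluorescence at 480 nm excitation/540 nm emission, sampled at 1 s intervals for 3 min. Cells had been cultured 18 h, then dye-loaded 1 h at 37 C before compound or ATP addition.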

[6] = p53 small molecule agonists, cell-based qHTS assay with human liver microsomes (AID 1963577)
Summary of the method: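 p53RE-bla reporter cells were pre-incubated 5 h at 37 C, then treated with compounds plus human liver microsomes (0.5 mg/mL final) and NADPH (0.5 mg/mL final) for 16 h at 37 C. Beta-lactamase activity was read by LiveBLAzer fluorescence after 2 h at room temperature.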

[7] = p53 small molecule agonists, cell-based qHTS assay with rat liver microsomes (AID 1963578)
Summary of the method: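 p53RE-bla cells were exposed to compounds together with rat liver microsomes (0.5 mg/mL final) and NADPH (0.5 mg/mL final) for 16 h at 37 C, then read by LiveBLAzer beta-lactamase fluorescence after 2 h at room temperature.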

[8] = p53 small molecule agonists, cell-based qHTS assay with human liver microsomes: qHTS cell viability counter screen (AID 1963579); further: nearly all actives have a fitted effect of over 45% in size; further: potency means the concentration at half of the fitted maximal effect
Summary of the method: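 p53RE-bla cells (4,000/well) were pre-incubated 5 h at 37 C, then given compounds in DMSO plus human liver microsomes (0.5 mg/mL final) and NADPH (0.5 mg/mL final) for 16 h at 37 C. Viability was read by CellTiter-Glo luminescence.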

[9] = p53 small molecule agonists, cell-based qHTS assay with rat liver microsomes: qHTS cell viability counter screen (AID 1963580); further: nearly all actives have a fitted effect of over 45% in size; further: potency means the concentration at half of the fitted maximal effect
Summary of the method: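 Viability is assessed in parallel with the p53 reporter read: HCT-116 p53RE-bla cells receive compounds plus rat microsomes and NADPH (0.5 mg/mL final apiece), incubate 16 h at 37 C, and then CellTiter-Glo luminescence is recorded.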

[10] = target: 5-hydroxytryptamine receptor 2A (Homo sapiens) (UniProt P28223); experiment: 5-hydroxytryptamine receptor 2A (HTR2A) small molecule antagonists, cell-based qHTS assay (AID 1963586); further: nearly all actives have a fitted effect of over 45% in size; further: potency means the concentration at half of the fitted maximal effect
Sequence of 5-hydroxytryptamine receptor 2A (Homo sapiens) (P28223 whole entry, looked up): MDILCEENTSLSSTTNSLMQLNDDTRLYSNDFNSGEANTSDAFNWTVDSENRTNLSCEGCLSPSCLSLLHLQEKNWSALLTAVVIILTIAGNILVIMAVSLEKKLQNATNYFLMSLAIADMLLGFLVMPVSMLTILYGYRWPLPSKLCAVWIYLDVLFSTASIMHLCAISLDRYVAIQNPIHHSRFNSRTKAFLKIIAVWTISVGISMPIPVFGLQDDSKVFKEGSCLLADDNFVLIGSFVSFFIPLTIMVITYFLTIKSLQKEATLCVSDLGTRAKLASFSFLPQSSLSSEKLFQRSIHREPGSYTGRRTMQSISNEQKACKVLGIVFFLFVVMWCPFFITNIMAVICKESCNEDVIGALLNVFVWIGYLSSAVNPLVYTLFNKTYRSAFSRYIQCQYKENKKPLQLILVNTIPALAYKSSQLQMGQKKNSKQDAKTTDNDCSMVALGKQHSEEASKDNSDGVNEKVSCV
Summary of the method: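 Antagonist-mode intracellular calcium assay: DOI (4 nM) added after 5 min compound pre-incubation at room temperature to dye-loaded HTR2A-CHO cells. Fluorescence followed for 3 min, sampled every second.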

[11] = target: 5-hydroxytryptamine receptor 2A (Homo sapiens) (UniProt P28223); experiment: 5-hydroxytryptamine receptor 2A (HTR2A) small molecule agonists, cell-based qHTS assay (AID 1963587); further: nearly all actives have a fitted effect of over 30% in size
Summary of the method: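 CHO cells stably expressing human HTR2A, plated 18 h, loaded with calcium dye 1 h at 37 C. Agonist mode: compounds added and intracellular calcium fluorescence recorded kinetically for 2 min at 1 sec intervals.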

[12] = target: Muscarinic acetylcholine receptor M1 (Homo sapiens) (UniProt P11229); experiment: Cholinergic receptor muscarinic 1 (CHRM1) small molecule antagonists, cell-based qHTS assay (AID 1963588); further: nearly all actives have a fitted effect of over 40% in size; further: potency means the concentration at half of the fitted maximal effect
Sequence of Muscarinic acetylcholine receptor M1 (Homo sapiens) (P11229 whole entry, looked up): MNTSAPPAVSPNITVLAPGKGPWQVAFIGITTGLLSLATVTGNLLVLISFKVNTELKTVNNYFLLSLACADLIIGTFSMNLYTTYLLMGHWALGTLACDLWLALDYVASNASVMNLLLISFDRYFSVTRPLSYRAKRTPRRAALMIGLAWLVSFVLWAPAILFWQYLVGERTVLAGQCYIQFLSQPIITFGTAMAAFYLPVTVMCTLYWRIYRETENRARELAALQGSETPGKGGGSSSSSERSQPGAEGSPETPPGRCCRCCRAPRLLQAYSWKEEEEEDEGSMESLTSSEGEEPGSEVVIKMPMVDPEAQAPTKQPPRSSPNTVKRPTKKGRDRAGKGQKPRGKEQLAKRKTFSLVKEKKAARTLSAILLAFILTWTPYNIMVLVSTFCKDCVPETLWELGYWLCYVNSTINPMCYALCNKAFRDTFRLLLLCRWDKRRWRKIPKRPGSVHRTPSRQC
Summary of the method: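 CHRM1-CHO calcium-flux assay, antagonist mode. Cells were seeded 18 h, dye-loaded 1 h at 37 C and given compound for 5 min at RT, then acetylcholine was added at 50nM. FDSS fluorescence was read 3 min; 15 concentrations, three runs.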

[13] = cAMP Responsive Elements (CRE) small molecule agonists, cell-based qHTS assay (AID 1963590)
Summary of the method: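 Cell line: CRE-bla HEK 293T; medium DMEM/10% dialyzed FBS/0.1 mM NEAA/1 mM pyruvate/25 mM HEPES; 3 h compound exposure; beta-lactamase FRET readout after 2 h substrate loading at RT.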

[14] = target: Beta-2 adrenergic receptor (Homo sapiens) (UniProt P07550); experiment: Adrenergic beta2 receptor (ADRB2) small molecule antagonists, cell-based qHTS assay (AID 1963592); further: series mostly up to about 92 µM; nearly all actives have a fitted effect of over 50% in size
Sequence of Beta-2 adrenergic receptor (Homo sapiens) (P07550 whole entry, looked up): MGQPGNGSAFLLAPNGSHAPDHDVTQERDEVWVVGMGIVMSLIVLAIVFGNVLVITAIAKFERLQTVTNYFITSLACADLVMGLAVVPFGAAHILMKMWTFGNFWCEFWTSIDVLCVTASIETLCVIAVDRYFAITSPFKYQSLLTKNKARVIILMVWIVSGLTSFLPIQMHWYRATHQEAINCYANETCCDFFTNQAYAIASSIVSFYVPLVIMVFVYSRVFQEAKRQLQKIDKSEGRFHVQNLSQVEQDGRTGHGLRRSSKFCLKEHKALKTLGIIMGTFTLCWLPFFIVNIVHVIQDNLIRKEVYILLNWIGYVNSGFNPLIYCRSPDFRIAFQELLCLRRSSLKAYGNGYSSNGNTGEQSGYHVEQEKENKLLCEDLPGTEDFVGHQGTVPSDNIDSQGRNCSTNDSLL
Summary of the method: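 Cells (CHO, stable ADRB2 overexpression) incubated 18-20hr at 37C; compounds added from DMSO; agonist mix (1nM isoproterenol, 100uM IBMX, 25uM Ro-20-1724) added; 0.5hr RT; d2-cAMP and anti-cAMP-cryptate added; 1hr RT; 665/615 nm read.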

[15] = target: D(2) dopamine receptor (Homo sapiens) (UniProt P14416); experiment: Dopamine D2 receptor (DRD2) small molecule agonists, cell-based qHTS assay (AID 1963594); further: nearly all actives have a fitted effect of over 35% in size
Sequence of D(2) dopamine receptor (Homo sapiens) (P14416 whole entry, looked up): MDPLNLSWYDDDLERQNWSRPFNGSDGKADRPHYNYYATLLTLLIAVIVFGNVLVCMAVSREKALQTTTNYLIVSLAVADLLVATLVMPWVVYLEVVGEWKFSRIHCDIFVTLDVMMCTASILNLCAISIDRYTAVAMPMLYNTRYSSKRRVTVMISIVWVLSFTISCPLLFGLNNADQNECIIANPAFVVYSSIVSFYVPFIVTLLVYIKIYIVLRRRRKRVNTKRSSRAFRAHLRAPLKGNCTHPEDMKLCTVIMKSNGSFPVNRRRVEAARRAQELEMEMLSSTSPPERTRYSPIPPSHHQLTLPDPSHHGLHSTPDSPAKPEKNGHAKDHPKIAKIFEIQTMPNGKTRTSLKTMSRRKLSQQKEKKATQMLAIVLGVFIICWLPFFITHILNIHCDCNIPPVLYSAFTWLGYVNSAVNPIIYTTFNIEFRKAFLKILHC
Summary of the method: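 HEK293 cells stably expressing human DRD2, pre-treated with PDE inhibitor Ro20-1724 (0.1 mM final) and compound 10 min at room temperature, then stimulated with NKH477 (200nM […]) for 30 min. cAMP read by HTRF (665/620 nm).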

[16] = target: D(2) dopamine receptor (Homo sapiens) (UniProt P14416); experiment: Dopamine D2 receptor (DRD2) small molecule antagonists, cell-based qHTS assay (AID 1963595; active means well fitted inhibition curve with a large enough effect in the signal ratio in the repeat runs, with a control signal flat; the % refers to the signal ratio; further: potency means the concentration at half of the fitted maximal effect)
Summary of the method: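 HEK293 cells stably expressing DRD2, preincubated with 0.1 mM Ro20-1724 and compounds 10 min, were stimulated with 200 nM NKH477 plus 12 nM quinpirole for 30 min at room temperature; cAMP measured by HTRF (665/620 nm).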

[17] = target: Muscarinic acetylcholine receptor M1 (Homo sapiens) (UniProt P11229); experiment: Cholinergic receptor muscarinic 1 (CHRM1) small molecule agonists, cell-based qHTS assay (AID 1963589); further: nearly all actives have a fitted effect of over 35% in size
Summary of the method: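 Each compound was tested at 15 concentrations across three independent runs on dye-loaded CHO cells stably expressing human CHRM1, reading intracellular calcium fluorescence kinetically at 1 sec intervals.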

[18] = target: Beta-2 adrenergic receptor (Homo sapiens) (UniProt P07550); experiment: Adrenergic beta2 receptor (ADRB2) small molecule agonists, cell-based qHTS assay (AID 1963593);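 further: CHO cells stably overexpressing human ADRB2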
Summary of the method: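 CHO cells stably over-expressing ADRB2 were plated overnight at 37C, then dosed with compounds plus a stimulation mix containing 100uM IBMX and 25uM Ro-20-1724 for 0.5hr at room temperature. cAMP was measured by HTRF competition, 1hr.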

[19] = cAMP Responsive Elements (CRE) small molecule antagonists, cell-based qHTS assay (AID 1963591; active means well fitted inhibition curve with a large enough effect in the signal ratio in the repeat runs, not every such curve was filed as active; the % refers to the signal ratio)
Summary of the method: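 Inhibition of NKH477-driven (0.25 uM final) CRE-beta-lactamase signal in HEK293T cells, 3 h compound exposure at 37 °C, detected by FRET substrate fluorescence.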

[20] = p53 small molecule agonists, cell-based qHTS assay (AID 1963582; active means well fitted activation curve with a large enough effect in the signal ratio in the repeat runs, not every such curve was filed as active; the % refers to the signal ratio)
Summary of the method: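 Compounds are pin-transferred in DMSO onto p53RE-bla cells and incubated 16 h at 37 C. The B/G FRET beta-lactamase substrate is then applied for 2 h at RT and fluorescence recorded.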

Measured: Potency

COc1ccc(Nc2ccc(OC)cc2)cc1
inactive: [1] | [3] | [4] | [5] | [6] | [7] | [8] | [9] | [10] | [11] | [12] | [13] | [14] | [15] | [16]
active: [2] 27.8 µM

O=C(O)Cn1c(C(=O)Nc2nc(-c3ccccc3Cl)cs2)cc2ccccc21
inactive: [1] | [4] | [5] | [6] | [7] | [8] | [9] | [10] | [11] | [12] | [17] | [14] | [16]
active: [2] 15 µM | [3] 3.38 µM

CN1CCN(CCCN2c3ccccc3Sc3ccc(C(F)(F)F)cc32)CC1
inactive: [2] | [3] | [4] | [5] | [6] | [7] | [8] | [9] | [14] | [18] | [15]
active: [1] 29.8 µM | [16] 0.0298 µM

O[C@@H](CNC[C@H](O)[C@H]1CCc2cc(F)ccc2O1)[C@@H]1CCc2cc(F)ccc2O1
active: [1] 23.7 µM | [10] 18.3 µM
inactive: [2] | [3] | [4] | [5] | [6] | [7] | [8] | [9] | [12] | [13] | [19] | [15]

C/C=C(/C(=C/C)c1ccc(O)cc1)c1ccc(O)cc1
inactive: [2] | [3] | [4] | [5] | [6] | [7] | [8] | [9] | [17] | [19] | [14] | [18] | [15] | [16]
active: [1] 15 µM | [12] 2.9 µM

Nc1ncnc2c1ncn2[C@@H]1O[C@H](CO)[C@@H](O)[C@H]1O
inactive: [1] | [2] | [3] | [4] | [5] | [6] | [7] | [8] | [9] | [10] | [11] | [12] | [17] | [13] | [19] | [14] | [16]

O=C(O)Cc1sc(-c2ccccc2)nc1-c1ccc(Cl)cc1
inactive: [1] | [2] | [3] | [4] | [5] | [6] | [7] | [8] | [9] | [10] | [11] | [12] | [17] | [14] | [16]

C=Cc1ccccc1
inactive: [1] | [2] | [3] | [4] | [5] | [6] | [7] | [8] | [9] | [10] | [11] | [12] | [17] | [13] | [19] | [14] | [15] | [16]

CCCCCCCC[N+](CCCCCCCC)(CCCCCCCC)CCCCCCCC
active: [1] 8.62 µM | [8] 18.2 µM | [9] 16.2 µM | [16] 24.3 µM
inactive: [2] | [3] | [4] | [5] | [6] | [7] | [11] | [12] | [17] | [14] | [15]

C1=CCCC1
inactive: [1] | [2] | [3] | [4] | [5] | [6] | [7] | [8] | [20] | [10] | [11] | [12] | [17] | [13] | [19] | [14] | [15] | [16]

COCCC(=O)OC
active: [2] 68.6 µM
inactive: [1] | [3] | [4] | [5] | [6] | [7] | [8] | [20] | [10] | [11] | [12] | [17] | [13] | [19] | [14] | [15] | [16]

CC(=O)CC(=O)Nc1ccc(C)cc1C
inactive: [1] | [2] | [3] | [4] | [5] | [6] | [7] | [8] | [20] | [10] | [11] | [12] | [17] | [13] | [14] | [18] | [15] | [16]

Cc1c(C(C)C)c(=O)n(-c2ccccc2)n1C
inactive: [1] | [2] | [3] | [4] | [5] | [6] | [7] | [8] | [20] | [10] | [11] | [12] | [13] | [19] | [14] | [15] | [16]

CCOc1nc(F)cc2nc(S(=O)(=O)Nc3c(Cl)cccc3C(=O)OC)nn12
inactive: [1] | [2] | [3] | [4] | [5] | [6] | [7] | [8] | [20] | [10] | [11] | [12] | [17] | [19] | [14] | [15] | [16]

CCCCCCCC1CCCC1=O (stereo not given)
inactive: [1] | [2] | [3] | [4] | [5] | [6] | [7] | [8] | [20] | [10] | [11] | [12] | [17] | [13] | [19] | [14] | [15] | [16]
